# Test results: PubChem BioAssay (NCI)
# About 83,000 compounds went through this panel and 20% of them were active in at least one assay; those are over-represented in the sample as a whole.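 The test compound was applied at a single concentration to cells in 96-well plates for 48 hours, and percent growth was recorded.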 Active and inactive are the calls of the source. How the source made its calls: active means growth percent below 10; inactive means the rest.
# Test system: HL-60(TB) leukemia
# Assay: NCI-60 one-dose screen, 48 h (100 = growth as untreated, 0 = no growth, -100 = all killed)
# Settings: 10 µM unless noted
row,SMILES,growth
1,CN1C(=O)C2(SCC(C(=O)NCc3ccccc3)N2C(=O)C2CCCCC2)c2ccccc21 (stereo not given),80.4% (inactive)
2,Clc1ccc2nc3nc4ccc[nH]c4cc3c2c1,88.2% (inactive)
3,O=C1c2cc3c(cc2-c2c1c1ccc(Cl)cc1c(=O)n2C[C@H](O)[C@@H](O)[C@H](O)CO)OCO3,-5.75% (active)
4,CC(C)c1c(C(=O)c2ccccc2)c(-c2ccccc2)c(-c2ccc(F)cc2)n1CC[C@@H](O)C[C@@H](O)CC(=O)O,74% (inactive)
5,CCO/C=N/C1=C(C#N)C(c2ccc(Cl)cc2)c2c(c3ccc(C)cc3[nH]c2=O)O1 (stereo not given),88.6% (inactive)
6,N#Cc1c(-c2ccco2)nc2c(c(-c3ccccc3)nn2-c2ccccc2)c1-c1ccc(O)cc1,22.9% (inactive)
7,N#C/C(=C\c1c(-c2ccccc2)[nH]c2ccccc12)C(=O)c1ccccc1,2.79% (active)
8,O=C1C=C(Nc2cccc(Br)c2)c2ccccc2C1=O,71.8% (inactive)
9,O=S(=O)(NCCCNc1cc(-c2c(-c3cccc(O)c3)nc3sccn23)ccn1)c1cccc2ccccc12,41.3% (inactive)
10,CO[C@H](C(=O)N[C@@H](CCCCNC(=O)OCc1ccccc1)C(=O)OC(C)(C)C)[C@@H]1Cc2cc3cc(OC4CC(OC5CC(O)C(O)C(C)O5)C(O)C(C)O4)c(C)c(O)c3c(O)c2C(=O)[C@H]1OC1CC(OC2CC(OC3CC(C)(O)C(O)C(C)O3)C(O)C(C)O2)C(O)C(C)O1 (stereo not given in full),-0.249% (active)
11,C[Si](C)(C)C(c1ccccc1)c1ccccc1,80.5% (inactive)
12,N#Cc1c(Oc2ccc([N+](=O)[O-])cc2)nc2sc3cc(Cl)ccc3n2c1=N,151% (inactive)
13,c1ccc(-c2cn3ccnc3c(-c3ccc4c(c3)ncn4C3CCCCC3)n2)cc1,80.7% (inactive)
14,O=C(NO)c1ccc(CNc2cccc3nc(C4CC4)n(-c4ccccc4)c(=O)c23)cc1,7.45% (active)
15,CC(=O)C1=C(O)C=C2Oc3c(C(=O)/C=C/c4cc(C(F)(F)F)cc(C(F)(F)F)c4)c(O)c(C)c(O)c3[C@]2(C)C1=O,-35.2% (active)
16,Cc1ccc(C2CC(c3ccc(Nc4ccnc5cc(Cl)ccc45)cc3)=NN2C=O)cc1 (stereo not given),9.36% (active)
17,C[C@]12O[C@H]1[C@H](O)c1c(cc(O)c3c1C(=O)c1cccc(O)c1-3)C2=O,100% (inactive)
18,Nc1nc(N)c(N=Nc2ccc(C(=O)O)cc2)c(N)n1,90% (inactive)
19,S=c1n(CNc2ccc(Cl)nn2)nc(-c2cc(Cl)cc(Cl)c2Cl)n1/N=C/c1ccc(Cl)cc1,3.47% (active)
20,O=c1[nH]c(NCc2ccccc2)nc2nc(Nc3ccc(NC(=S)Nc4ccccc4)cc3)nc(-c3ccc(O)cc3O)c12,98.4% (inactive)

row,SMILES,growth
1,CCCCCO/N=C\c1c2c(O)c3c(O)c(C)c4c(c3c1O)C(=O)C(C)(O/C=C\C(OC)C(C)C(OC(C)=O)C(C)C(O)C(C)C(O)C(C)/C=C\C=C(\C)C(=O)N2)O4 (stereo not given),-6.96% (active)
2,CCCCOc1nc2ccccc2cc1C1CNC(=O)c2ccccc2N1 (stereo not given),-8.72% (active)
3,Cc1c2cnccc2c(C)c2c1c1cc(O)ccc1n2C(C)C,0.765% (active)
4,COc1ccc(/C=C/c2c(C(=O)/C=C/c3ccc(C(F)(F)F)cc3)c(C)nc3ccccc23)cc1,-21.7% (active)
5,CC(C)=CC/C=C(/C)[C@H]1CC[C@]2(C)[C@@H]1CC[C@@H]1[C@@]3(C)CCC(=O)NC(C)(C)[C@@H]3CC[C@]12C,-22.1% [100 µM] (active)
6,COc1ccc(C2CC(=O)c3c(O)c(OC)c(OC)c(OC)c3O2)c(O)c1 (stereo not given),2.26% (active)
7,C=CCn1cc(-c2nc3ccccc3s2)c2cc(-c3ccc4c5c(cccc35)C(=O)N(CCN3CCNCC3)C4=O)ccc21,103% (inactive)
8,Nc1ccc(Cl)c([N+](=O)[O-])c1,118% (inactive)
9,COc1ccc(NC(=O)c2ccc(/C=C/C(=O)c3ncc[nH]3)cc2)cc1,33.6% (inactive)
10,C=C(C)[C@@H]1CC[C@]2(C(=O)NCCNCCNCCN)CC[C@]3(C)[C@H](CC[C@@H]4[C@@]5(C)CCC(=O)C(C)(C)[C@@H]5CC[C@]43C)[C@@H]12,-35.6% [100 µM] (active)
11,COc1cc(/C=C/c2cc(/C=C/c3ccc(O)c(OC)c3)n(-c3c(C)cccc3C)c(=O)n2)ccc1O,6.05% (active)
12,CCOC(=O)c1cnc2c(N=Nc3ccc(OC)cc3)c(N)nn2c1N,96.2% (inactive)
13,C=CCn1c(SCC(=O)Nc2ccc(C(=O)/C=C/c3cc(OC)c(OC)c(OC)c3)cc2)nnc1-c1cc(-c2ccc(S(N)(=O)=O)cc2)nc2ccccc12,57.5% (inactive)
14,CCCCCCn1c(-c2ccc(C(=O)O/N=C(\N)c3ccc(OC)cc3)cc2)nc(-c2ccccc2)c1-c1ccccc1,-58% (active)
15,CC(C)c1ccc(NC(=O)Cc2ccc(Nc3ncnc4cc(-c5cnn(CCN(C)C)c5)ccc34)cc2)cc1,-66.4% [30 µM] (active)
16,CN(C)c1ccc(/C=C\N=Nc2ccc(Br)cc2)cc1,16.6% (inactive)
17,O=c1c2ccccc2sc2c(NCCCNCCO)nc3ccccc3c12,7.81% (active)
18,CC(O)C(F)(F)C(F)(F)C(F)(F)F (stereo not given),101% (inactive)
19,COc1cc(Cc2cc(OC)c(O)c(OC)c2)cc(OC)c1O,44% (inactive)
20,COC(=O)C(c1ccccc1)C(CC(=O)c1ccccc1)c1ccccc1 (stereo not given),92.5% (inactive)
